Consider 94 compounds from ChEMBL document CHEMBL3988442, “University of Dundee, Small-Polar-MMV Screening Library” (2021).

Each structure is given as a SMILES string. In all, about 48,000 compounds went through this assay and about 13,000 (27%) showed an effect of 50% or more. This is one part of the list.

This test deals with Wolbachia pipientis. The experiment in a line: Anti-Wolbachia Cell-Based Screen. Format: functional. Also noted: scale not given: in the data most compounds retested in dose-response had high values. The note with it: 5 µM.
As for `CN(Cc1cccnc1N)Cc1cccc2ncccc12`, the “Percent Effect” value is on record as 108.3%.

`COc1ccc(CN2C[C@H](OCC3CCOCC3)[C@H]3COC[C@H]32)cc1.O=C(O)C(F)(F)F`: the “Percent Effect” value amounted to 2.727%.

On to `O=C(C1CCOC1)N1CCN(CC2CC2)c2ccccc21` (centres undefined), for which the “Percent Effect” value was 109.4%.

For the compound `CC(C)CC(=O)NCc1cccc(OCCN(C)C2CCOCC2)c1`, the “Percent Effect” value is reported as -19.6%.

In the case of `Cc1ccc(NC(=O)N2CCCC2)c(OCC2CCCO2)c1` (centres undefined), the “Percent Effect” value came out at 97.39%.

Consider `CCCN(CCc1cccc(F)c1)c1ccc2nnnn2n1`, for which the “Percent Effect” value was 9.519%.

In the case of `O=C(Cn1nc(C(F)(F)F)c(Br)c1C1CC1)N1CCOCC1`, the “Percent Effect” value is reported as 103.1%.

For the compound `CC(C)OCCC(=O)Nc1c(-c2ccc(F)cc2)ncn1C`, the “Percent Effect” value amounted to 6.912%.

Take `Cc1nc(CC2CCCN(Cc3nc4ccccc4c(=O)[nH]3)C2)no1` (centres undefined): the “Percent Effect” value was -3.308%.

As to `CN(c1cccnc1N1CCCC1)S(=O)(=O)c1cccs1`, the “Percent Effect” value was 3.267%.

For the compound `Cc1ccc(-n2c(COC(C)C)n[nH]c2=O)cc1`, the “Percent Effect” value is reported as -8.363%.

For `CCO[C@@H]1C[C@H]2CN(S(=O)(=O)c3cccs3)CCN2C1.O=C(O)C(F)(F)F`, the “Percent Effect” value is -4.424%.

On to `O=C(CCc1cccnc1)N(Cc1ccsc1)CC1CCCO1` (centres undefined), for which the “Percent Effect” value is given as -15.29%.

For `O=S1(=O)COCCN1CCOc1ccc(F)cc1`, the “Percent Effect” value was -2.392%.

Turning to `O=C1NCCN(CC2CC2)C12CCN(Cc1ccc3c(c1)OCO3)CC2`, the “Percent Effect” value was -10.73%.

Turning to `O=C(NCC1CC1)Nc1cccc(N2CCN(CC3CC3)CC2)c1`, the “Percent Effect” value is given as 0.3476%.

With `Cc1nn(C)c(C)c1CN(C)C(=O)c1cccc(CCC(C)(C)O)c1`, the “Percent Effect” value is -10.94%.

Take `CS(=O)(=O)N1CC2(CCN(C3CCCCC3)CC2)Cc2ccccc21`: the “Percent Effect” value is recorded as 114.5%.

`CCC(NC(=O)NCC(=O)Nc1ccc(F)cc1)c1ccncc1` (centres undefined): the “Percent Effect” value is on record as 13.9%.

As to `CSCC(C)(O)CNC(=O)c1cc(Cl)ccc1Cl` (centres undefined), the “Percent Effect” value is 2.772%.

Regarding `CC(=O)N(Cc1ncc(C)o1)C1CCN(CCCc2cnn(C)c2)C1` (centres undefined), the “Percent Effect” value is listed as 5.261%.

As for `CN(C)S(=O)(=O)CCNc1ncc2c(n1)CCN2c1ccccc1`, the “Percent Effect” value is reported as -5.162%.

Regarding `Cc1c2ncn(CC(=O)NC(C)C)c(=O)c2nn1C`, the “Percent Effect” value is -0.5924%.

With `Cn1cc(CN2CC[C@@H]3[C@@H]2CCN3Cc2ccc3c(c2)OCO3)cn1.O=C(O)C(F)(F)F.O=C(O)C(F)(F)F`, the “Percent Effect” value is -8.648%.

In the case of `Cc1cnn(C2CCCN(C(=O)c3ccnc(N(C)C)c3)C2)c1` (centres undefined), the “Percent Effect” value is on record as 7.39%.

On to `Cc1nc(NCc2nncn2C2CC2)c2c(CC(C)C)csc2n1`, for which the “Percent Effect” value is 109.7%.

Regarding `CC(=O)N(Cc1noc(C)n1)C1CCN(Cc2cccc(C#N)c2)C1` (centres undefined), the “Percent Effect” value is 124.3%.

As for `O=C(Cc1csc(-c2ccccc2F)n1)NCc1cccc(C(=O)O)c1`, the “Percent Effect” value is reported as 94.98%.

For the compound `CCSCCNc1cc(C)nc2c(C)c(C)nn12`, the “Percent Effect” value is listed as 76.05%.

`CCc1c(C)nc(C)nc1N1CCC(NCCSc2nnnn2C)CC1`: the “Percent Effect” value was 11.48%.

Consider `CC(C)CC(CNC(=O)c1cccnc1Oc1cccnc1)N(C)C` (centres undefined), for which the “Percent Effect” value was -29.76%.

In the case of `Cc1nn(C)c(N(C)C)c1CNCCNS(C)(=O)=O`, the “Percent Effect” value worked out at -8.307%.

`CNCc1cc(F)ccc1Oc1ccc(F)cc1`: the “Percent Effect” value worked out at 114.4%.

In the case of `N#Cc1ccccc1C(=O)N1C[C@@H](CN2CCOCC2)[C@@H](CO)C1`, the “Percent Effect” value was -6.039%.

For the compound `CCN1C(=O)C2(CCOCC2)c2cc(NC(=O)c3ccco3)ccc21`, the “Percent Effect” value is listed as 4.939%.

Take `COc1ccc(C)c(NC(=O)NCc2cccc(N(C)C)n2)c1`: the “Percent Effect” value is listed as -15.2%.

`CC(C)c1noc(C(C)N2CCN(Cc3ccsc3)CC2)n1` (centres undefined): the “Percent Effect” value was 12.33%.

With `CCN(CC(=O)NC(C)C)S(=O)(=O)N1CCCC(C)C1` (centres undefined), the “Percent Effect” value worked out at -4.686%.

As for `Cc1ccc(CNC(=O)CCSCc2csc(C)n2)cn1`, the “Percent Effect” value is recorded as -0.6284%.

`COc1cccc(S(=O)(=O)CCNCCn2cccn2)c1`: the “Percent Effect” value was 2.314%.

For `Cc1nn(C)c(C)c1NC(=O)CN1CCCC1c1noc(C2CC2)n1` (centres undefined), the “Percent Effect” value is listed as -4.679%.

In the case of `CCOCC1CN(S(=O)(=O)c2cccc(C)c2)Cc2nccn2C1` (centres undefined), the “Percent Effect” value was 102.9%.

Regarding `Cc1cc(NC(=O)Cn2cnc(-c3cccs3)cc2=O)no1`, the “Percent Effect” value was 10.41%.

On to `Cc1cc(C(=O)N2CCCC(n3cncn3)C2)nn1C` (centres undefined), for which the “Percent Effect” value is given as 113.3%.

In the case of `CC(C)NC(=O)c1nc2c(s1)CCCN2Cc1ccccc1`, the “Percent Effect” value was -9.51%.

In the case of `O=C(Nc1ccccc1OCC1CCCCO1)c1ccc(O)nc1` (centres undefined), the “Percent Effect” value came to 2.227%.

Regarding `O=C(c1ccccc1-c1ccccc1)N1CCOC2(CNCCOC2)C1` (centres undefined), the “Percent Effect” value is given as -21.41%.

As to `Cc1cc(NC(=O)CNC(C)(C)c2nc(C)c(C)s2)no1`, the “Percent Effect” value was -14.55%.

As to `Cn1cccc1C(=O)N1CCC2(CC1)CC(N1CCOCC1)C2.O=C(O)C(F)(F)F`, the “Percent Effect” value is 103.3%.

Turning to `CCN1CC2(CC1=O)CN(Cc1ccco1)CCN(C(=O)N(C)C)C2.O=C(O)C(F)(F)F` (centres undefined), the “Percent Effect” value is 1.855%.

Consider `O=C(CN1CCS(=O)(=O)CC1)NC1CCOc2ccccc21` (centres undefined), for which the “Percent Effect” value was 5.265%.

As to `COc1cc2c(cc1-c1nc3c(cnn3C(C)C(C)C)[nH]1)OCO2` (centres undefined), the “Percent Effect” value was -3.309%.

Consider `COC(=O)C1CCCCN1C(=O)c1ccccc1F` (centres undefined), for which the “Percent Effect” value is listed as 1.901%.

As to `CCCn1nc(-c2nc(Cc3ccc(OC)cc3)no2)ccc1=O`, the “Percent Effect” value is -20.77%.

As for `CN1C[C@@H]2CN(C(=O)NCc3cccc(F)c3)CCC[C@]2(C(=O)O)C1.O=C(O)C(F)(F)F`, the “Percent Effect” value is reported as -0.5828%.

For the compound `Cc1nc(CN2CCCC(NCc3ccc4ccccc4c3)C2)no1` (centres undefined), the “Percent Effect” value stood at 117%.

Consider `CO[C@H]1CNC[C@@H]1NC(=O)c1cc(C)nc2c(C)cc(C)cc12`, for which the “Percent Effect” value is on record as 0.2692%.

For `CCNC(=O)CN1CCN(c2cc(C)nc(-c3ccncc3)n2)CC1`, the “Percent Effect” value turned out to be 108.7%.

Turning to `COc1ccc(CN2CCOC3(CCCN(C(C)=O)C3)C2)cc1.O=C(O)C(F)(F)F` (centres undefined), the “Percent Effect” value was -1.413%.

With `Cc1nnc(NC(=O)NCc2ccc(F)cc2)s1`, the “Percent Effect” value stood at 93.84%.

For the compound `CCc1nccn1C1CCCN(C(=O)c2cc[nH]n2)C1` (centres undefined), the “Percent Effect” value was 5.506%.

As for `Cc1ccc(OCC(=O)N2CCCC(n3nc(C)nc3C)C2)cc1` (centres undefined), the “Percent Effect” value was 110.7%.

Regarding `CCN1CCN(CC(O)c2ccc(Br)cc2)CC1` (centres undefined), the “Percent Effect” value was 16.45%.

On to `CCCc1cc(=O)n(CC(=O)NCCOC)c(-n2nc(C)cc2C)n1`, for which the “Percent Effect” value is 110%.

Consider `CC1c2ccc(F)cc2CCN1C(=O)c1nc(=O)[nH][nH]1` (centres undefined), for which the “Percent Effect” value stood at 110%.

`CC(CN1CCOCC1)NCc1nncn1C1CCCCC1` (centres undefined): the “Percent Effect” value is -12.38%.

Consider `Cn1cnnc1CNC(=O)CCCOc1ccccc1Cl`, for which the “Percent Effect” value amounted to 2.629%.

Take `COCC(C)NC(=O)CN1CCC2(CC1)OCCO2` (centres undefined): the “Percent Effect” value was -2.993%.

With `Cc1noc(C)c1CC(=O)NCCc1cccs1`, the “Percent Effect” value was 21.95%.

Consider `Oc1cccc(CN2C[C@H]3CC[C@@H]2CN(Cc2ccc(F)cc2)C3)c1`, for which the “Percent Effect” value is 7.382%.

In the case of `COc1ccccc1OCC(=O)Nc1ncccc1OC(F)F`, the “Percent Effect” value is reported as -1.305%.

As for `COC1CCN(C(=O)c2ccc3ncsc3c2)CC1`, the “Percent Effect” value was 13.06%.

Regarding `Cc1ccoc1-c1nnc(CNCCn2cccn2)o1`, the “Percent Effect” value was -4.902%.

As to `CCCC(C#N)NC(=O)c1sccc1CC` (centres undefined), the “Percent Effect” value is recorded as 99.07%.

For the compound `O=C(N[C@@H]1CN(Cc2cccc(F)c2)C[C@H]1O)c1cscn1`, the “Percent Effect” value turned out to be 114.1%.

As for `CC(C)N(C)Cc1cc(=O)n2c(n1)CN(C(=O)c1ccnnc1)CCC2`, the “Percent Effect” value was 96.43%.

Turning to `CCn1nc(CC(C)C)cc1C(=O)N1CC[C@@H](O)C1`, the “Percent Effect” value is -2.224%.

Regarding `CN(C)CC(=O)N1CCc2sc(C(=O)N3CCOCC3)cc21`, the “Percent Effect” value worked out at 66.53%.

As for `O=C(c1ccc(C2CCCO2)s1)N1CCCOCC1` (centres undefined), the “Percent Effect” value was 7.048%.

As to `CCCN(Cc1ccccc1O)C(=O)Nc1cnn(CCOC)c1`, the “Percent Effect” value is -1.283%.

Turning to `CC(C)c1cc(NC2CCN(C(=O)N3CCCC3)CC2)ncn1`, the “Percent Effect” value turned out to be -23.56%.

On to `COCCN1C(=O)CO[C@H]2CN(CCCc3ccccc3)C[C@H]21`, for which the “Percent Effect” value is -4.545%.

As to `CC(O)CC(C)(C)CNC(=O)Nc1cnn(-c2ccccc2F)c1` (centres undefined), the “Percent Effect” value is recorded as -9.575%.

Turning to `CN1CCOC(CNCc2nc(-c3ccoc3)no2)C1` (centres undefined), the “Percent Effect” value is -1.201%.

`O=C([C@H]1C[C@H]2OCC[C@H]2N(C(=O)c2cnccn2)C1)N1CCCCO1`: the “Percent Effect” value was -3.887%.

For `CC(C)[C@H]1CN(CCS(C)(=O)=O)C[C@@H]1NC(=O)c1ccc(=O)[nH]c1`, the “Percent Effect” value is -6.33%.

Regarding `Cc1nc(C)n(CC2CCCN2Cc2cn(-c3ccccc3)nn2)n1` (centres undefined), the “Percent Effect” value is recorded as -1.626%.

On to `Cc1cc(C(=O)N2CCCC(c3nccn3Cc3ccncc3)C2)no1` (centres undefined), for which the “Percent Effect” value was 10.63%.

As to `CC(C)(O)CNC(=O)c1sccc1Br`, the “Percent Effect” value is on record as 4.512%.

Regarding `CN(Cc1nnc(C2CC2)o1)C1CCN(CCc2cccs2)C1` (centres undefined), the “Percent Effect” value was -15.6%.

With `CC(C)c1nc(C2CCCN2C(=O)c2cnc[nH]2)no1` (centres undefined), the “Percent Effect” value was -3.664%.

Consider `CN1C(=O)CO[C@H](c2ccc(NC(=O)Nc3ccccc3)cc2)[C@H]1CO`, for which the “Percent Effect” value is -13.1%.

As for `CCc1nnc2n1CCN(C(=O)C(C)COCc1ccccc1)C2` (centres undefined), the “Percent Effect” value was 5.124%.

`CCOCc1ccccc1NC(=O)NCC(C)(O)c1cccs1` (centres undefined): the “Percent Effect” value is given as -8.36%.
